Our source for the survival values is PubChem BioAssay AID463173 (ICCB-Longwood Screening Facility, Harvard Medical School, 2010).

The campaign covered roughly 52,000 compounds. About 4,300 (8.3%) were called active. Rule as the data show it: active = survival mostly below about 52% (no sharp cut-off); inactive = mostly above about 56%. Many of the other results were omitted from the sample, so actives are more common in it than they were.

For this test, the system named is DeltatarO mutant. The test can be described thus: growth inhibition of S. aureus wild type versus tarO mutant, primary screen, teichoic acid synthesis inhibitors, RN4220, OD600 (AID 463173). Particulars: OD600, 18 h, stronger effect = lower value, screened at 18.75 µg/mL (by protocol).
For the compound `Cc1noc(NS(=O)(=O)c2ccc(NC(=O)c3ccc(Br)cc3)cc2)c1C`, the survival was 74% (inactive).
For `Cc1ccc(NC(=O)c2oc3ccccc3c2NC(=O)c2ccccc2C)cc1`, the survival was 79% (inactive).
On to `Cc1ccc(NC(=O)Cn2c(=O)ccc3cc(S(=O)(=O)N4CCCC4)ccc32)cc1N(C)C`, for which the survival is 32% (active).
In the case of `CC1CCCN(c2nc(-c3ccccc3O)nc3ccccc23)C1` (configuration not stated) it was -6% (active); in that of `O=C(CSc1nnc(NC(=O)NC2CCCCC2)s1)Nc1ccccc1F`, 79% (inactive).
With `CCOC(=O)C(=O)NCC(c1cccnc1)N1CCN(c2ccccc2)CC1` (configuration not stated) the figure was 65% (active); with `CCOCCCNC(=O)c1[nH]c2cc(C)ccc2c1Sc1ccc(Cl)cc1`, 85% (inactive); with `Cc1ccc(NC(=O)NCCOCCn2c(=O)oc3ccccc32)cc1C`, 86% (inactive).
Consider `CCOc1ccc2nc(N3CCCC(C(=O)NCCc4ccc(Cl)cc4)C3)sc2c1` (configuration not stated), for which the survival was 48% (active).
For the compound `COc1ccccc1NC(=O)C1=C(C)Nc2nc(SC)nn2C1c1ccccc1Cl` (configuration not stated), the survival is 87% (inactive).
In the case of `Fc1ccc2[nH]c(-c3cccs3)cc2c1` it was 54% (inactive); in that of `CCOC(=O)c1cc(C)n(CC2CCC(C(=O)Nc3ccccc3OC)CC2)c1C` (configuration not stated), 107% (inactive).
For the compound `CCc1nn2c(=O)cc(COC(=O)C(CC)c3ccccc3)nc2s1` (configuration not stated), the survival is 92% (inactive).
With `COc1cc(NS(=O)(=O)c2cc(Br)cc3c2N(C(=O)C2CC2)CC3)cc(OC)c1` the figure was 99% (inactive); with `CCOC(=O)c1ccc(NC(=O)CC2Nc3cccc4cccc(c34)NC2=O)cc1` (configuration not stated), 28% (active).
With `CCC(=O)C1=C(c2ccccc2)N(C(=O)CC)n2c(nnc2-c2ccccc2)S1` the figure was -5% (active); with `Cc1ccc2nc(-c3c[nH]c4ccccc34)c(Nc3ccccc3)n2c1`, 78% (inactive); with `CC(=O)N1C(=O)/C(=C2\SC(=S)N(C(C)C(=O)O)C2=O)c2ccccc21` (configuration not stated), 112% (inactive).
In the case of `CCCOc1cccc(C(=O)Nc2cccc(NC(=O)c3ccc(Cl)cc3Cl)c2)c1`, the survival was 88% (inactive).
With `CC(C)c1ccc(NC(=O)C2CCCN(S(=O)(=O)c3cccc4cccnc34)C2)cc1` (configuration not stated) the figure was 71% (inactive).
In the case of `Cc1cc(C)c(NC(=O)Cn2nnc(C(=O)NCc3cccs3)c2N)c(C)c1` it was 91% (inactive); in that of `Clc1ccc(CN2CCN(c3ncnc4sc5c(c34)CCCC5)CC2)cc1Cl`, 107% (inactive).
With `O=C(c1cc2ccccc2oc1=O)N(Cc1ccc(F)cc1)C1CC1`, the survival was 88% (inactive).
In the case of `CCc1cc(C(=O)Nc2cnn(Cc3ccc(F)cc3)c2)no1` it was 50% (inactive); in that of `COc1cccc(CN2C(=O)c3ccccc3Sc3ccc(C(=O)NCc4ccccc4)cc32)c1`, 80% (inactive).
In the case of `COc1ccccc1Cn1cc(C(=O)c2ccc(Cl)cc2)c(=O)c2ccccc21` it was 83% (inactive).
As for `CCOc1cccc(NC(=O)CSc2ncc(-c3ccccc3)[nH]2)c1`, the survival was 49% (inactive).
In the case of `CC(C)NC(=O)CSc1nc(-c2ccco2)cc(C(F)(F)F)n1` it was 64% (inactive).
In the case of `CCOc1cccc(NC(=O)CSc2ncc(-c3ccc(Cl)cc3)[nH]2)c1` it was 39% (active).
Turning to `CCCn1c(CCC(=O)Nc2ccc(OCC)cc2)nc2cccnc21`, the survival was 93% (inactive).
With `Cn1c(=O)n(C)c2cc(/C=N/NC(N)=S)ccc21` the figure was 98% (inactive); with `Cc1ccc(Cn2c(=O)n(CC3CCC(C(=O)N4CCOCC4)CC3)c(=O)c3sccc32)cc1` (configuration not stated), 75% (inactive); with `Cc1cc(=O)n(CC(=O)N2CCCc3ccccc32)c2c1c(C)nn2-c1cccc(F)c1`, 85% (inactive).
Turning to `CCOC(=O)CNC(=O)Nc1cc(C(=O)NCc2cccc(F)c2)ccc1N1CCCC1`, the survival was 74% (inactive).
For `CCc1ccccc1NC(=O)Nc1ccc2c(c1)N(CC)C(=O)c1ccccc1S2`, the survival is 41% (active).
On to `O=C(Nc1ccc(S(=O)(=O)N2CCCCC2)cc1)C(F)(F)F`, for which the survival is 58% (active).
In the case of `CCOC(=O)c1ccccc1NC(=O)C1CCN(c2ncnc3c2nc2n3CCCCC2)CC1` it was 62% (inactive); in that of `Cc1ccc(NC(=O)CSc2nc(-c3cccs3)cc(C(F)(F)F)n2)cc1C`, 155% (inactive).
As to `Cc1ccc(C)c(N2CCN(C(=O)c3ccc4c(c3)N(Cc3ccc(F)cc3)C(=O)c3ccccc3S4=O)CC2)c1` (configuration not stated), the survival was 101% (inactive).
Turning to `Cc1ccc(-c2nc(N3CCN(c4ccccc4Cl)CC3)c3ccccc3n2)cc1`, the survival was 52% (inactive).
Consider `O=S(=O)(c1ccc2nc(Nc3ccc(Br)cc3F)ccc2c1)N1CCCC1`, for which the survival was 117% (inactive).
As to `COc1ccc(-c2nsc(NC(=O)COc3ccc(C)c(C)c3)n2)cc1`, the survival was 65% (inactive).
With `CC(C)CN(CCCNC(=O)c1cc(-c2ccc(Br)s2)nc2ccccc12)CC(C)C` the figure was 91% (inactive).
With `O=C(NCCc1ccc(Cl)cc1)c1ccc2c(c1)N(Cc1ccc(F)cc1Cl)C(=O)CS2` the figure was 49% (inactive); with `Cc1ccc(C(C)C)c(OCC(=O)N2CCC(c3nc4ccccc4o3)CC2)c1`, 80% (inactive); with `CCc1ccccc1NC(=O)CSc1nnc(-c2ccccc2)c(-c2ccccc2)n1`, 88% (inactive).
With `Cc1nc2sccn2c(=O)c1S(=O)(=O)Nc1cc(Cl)ccc1O` the figure was 51% (inactive).
As to `Cc1nc2ccc(NC(=O)C3CC3)cc2c(=O)n1Cc1ccc(F)cc1`, the survival is 74% (inactive).
With `COc1ccc(F)cc1S(=O)(=O)NCCc1sc2nc(-c3ccc(F)cc3)nn2c1C` the figure was 90% (inactive).
Regarding `Cc1ccc(Cn2ccnc2SCC(=O)NC2CCCC2)cc1`, the survival was 89% (inactive).
With `Cc1ccc(SCc2nc(-c3ccc(C(=O)NCc4ccccc4Cl)cc3)oc2C)cc1` the figure was 84% (inactive); with `CCOc1ccc(C(=O)C(CC(CN2CCOCC2)C(=O)c2ccc(OCC)cc2)CN2CCOCC2)cc1` (configuration not stated), 104% (inactive).
With `c1ccc(CNCC2COc3ccccc3O2)cc1` (configuration not stated) the figure was 114% (inactive); with `COc1ccc(CCNc2nc(SCc3cccc(Cl)c3)nc3ccccc23)cc1OC`, 94% (inactive).
With `NC(=O)CN1C(=O)C(O)(CC(=O)/C=C\c2ccccc2)c2ccccc21` (configuration not stated) the figure was 96% (inactive); with `COc1cccc(C(=O)N2CC(C)OC(C)C2)c1` (configuration not stated), 65% (inactive); with `Cn1c(=O)c2c(nc(N3CCOCC3)n2Cc2ccccc2Cl)n(C)c1=O`, 46% (active).
Take `COc1ccccc1CNc1ccc(-c2nc(-c3ccncc3)no2)cc1[N+](=O)[O-]`: the survival is 45% (active).
Regarding `CCOC(=O)c1[nH]c2c(c1Cc1ccccc1C)C(=O)CC(c1cc(OC)ccc1OC)C2` (configuration not stated), the survival is 82% (inactive).
Take `Cc1ccccc1C(=O)NC1CCN(Cc2nnnn2C2CCCC2)CC1`: the survival was 101% (inactive).
With `COc1cccc(NC(=O)c2sc3nc(C)c(C(=O)Nc4ccc(C)cc4C)c(-c4ccco4)c3c2N)c1` the figure was 79% (inactive).
For `O=C(Nc1nnc(S(=O)(=O)N2CCCC2)s1)c1ccc(F)cc1`, the survival was 111% (inactive).
With `COc1ccccc1NC(=O)c1cccc(S(=O)(=O)N2CCCCCC2)c1` the figure was 40% (active); with `COc1cc2c(-c3cc(Br)ccc3O)nc3c(c(C)nn3-c3ccccc3)c2cc1OC`, 77% (inactive); with `COc1cc(C=Nc2ccc3[nH]c(=O)[nH]c3c2)ccc1OC(C)=O`, 85% (inactive).
With `CC(C)c1ccc(NC(=O)CN2CCC(n3nnc4ccccc43)CC2)cc1` the figure was 69% (inactive); with `COc1cc(CN(C(=O)COc2ccc(F)cc2)c2ccccn2)cc(OC)c1OC`, 81% (inactive); with `CC(=O)Nc1ccc(NC(=O)C(c2ccccc2)N2Cc3ccccc3C2=O)cc1` (configuration not stated), 119% (inactive).
As for `COc1ccc(-c2csc(NC(=O)C(C)C)n2)cc1`, the survival was 84% (inactive).
With `Cc1ccc2occ(CC(=O)N(Cc3ccc(N(C)C)cc3)C3CCS(=O)(=O)C3)c2c1` (configuration not stated) the figure was 74% (inactive).
Turning to `Cc1ccccc1C(=O)Nc1cccc(C(=O)OCc2cc(=O)n3ccsc3n2)c1`, the survival was 72% (inactive).
For the compound `Cc1ccc(CNC(=O)c2c[nH]n3c(=O)c(Cc4ccc(F)cc4Cl)c(C)nc23)cc1`, the survival is -13% (active).
For the compound `CCOC(=O)C1=C(CS(=O)(=O)c2ccc(F)cc2)NC(=O)NC1c1ccc(OCC)c(OC)c1` (configuration not stated), the survival is 119% (inactive).
With `Cc1ccccc1-n1c(=O)c2c3c(sc2n2cnnc12)CCCC3` the figure was 72% (inactive).
With `COc1cc(OC)cc(C(=O)Nc2ccc(-c3nc4ccccc4s3)cc2C)c1` the figure was 72% (inactive); with `COc1cc(OC)cc(C(=O)Nc2ccc3nc(N4CCC(C)CC4)cc(C)c3c2)c1`, 51% (inactive); with `O=C(Nc1ccc(-c2nc3cc(Cl)ccc3o2)cc1)c1cc(Br)ccc1Cl`, 93% (inactive).
In the case of `O=C(Cn1ncc2c3ccccc3n(Cc3ccc(Cl)cc3)c2c1=O)NC1CCCCCC1` it was 96% (inactive).
With `CCCCCn1c(CCCNC(=O)c2ccccc2OC)nc2ccccc21`, the survival is 53% (inactive).
With `Cc1cc(C)cc(NC(=O)c2cc(C)nc3c2c(C)nn3-c2ccccc2)c1` the figure was -5% (active); with `CCc1cc(C(=O)OC)c(NC(=O)CC2SC(=NC)N(C)C2=O)s1` (configuration not stated), 106% (inactive).
In the case of `CCOC(=O)c1c(C)n(C2CCCCC2)c2ccc(OCC(N)=O)cc12` it was 69% (inactive).
Consider `Cc1nc2ccc(S(=O)(=O)N(C)CC(=O)Nc3ccc(C(C)C)cc3)cc2s1`, for which the survival is 113% (inactive).
In the case of `CSc1ncc(Cl)c(C(=O)N(Cc2ccc(C)cc2)C2CCS(=O)(=O)C2)n1` (configuration not stated) it was 88% (inactive); in that of `Cc1ccc(S(=O)(=O)c2nc(-c3cccc(Br)c3)oc2N2CCCCCC2)cc1`, 45% (active); in that of `Cc1ccc(-c2nnn3c2nc(NCCc2ccc(Cl)cc2)c2ccccc23)cc1`, 82% (inactive).
With `Cc1ccc(-n2nc3ccc(NC(=O)c4oc5ccc(C)cc5c4C)cc3n2)cc1` the figure was 38% (active); with `COc1ccccc1NC(=O)N(Cc1nnc2n1CCCCC2)c1ccc(F)cc1`, 91% (inactive).
In the case of `CC1CCc2c(sc(NC(=O)c3ccc(Cl)cc3Cl)c2C#N)C1` (configuration not stated), the survival is 71% (inactive).
For the compound `Cc1ccccc1CSc1nc2ccsc2c(=O)n1CCC(C)C`, the survival is 68% (inactive).
In the case of `COc1ccc2c(c1)CC(NC(=O)Nc1ccc(Br)c(C)c1)CO2` (configuration not stated) it was 75% (inactive); in that of `Cc1ccccc1Cn1nnc2sc3c(c2c1=O)CCCC3`, -1% (active).
